Where “and” joins values, the source holds several entries; their conditions need not be identical. Equal entries are not always repeated. Inconclusive results are not listed. The source holds several records for some structures; these can differ, active in one and inactive in another. Calls of active or inactive are those of the source. Unless noted, the call rests on the fitted dose curve; in most records, active means well fitted curve in the direction sought with a large enough effect in the repeat runs; inconclusive means weak or mixed curves; inactive means no such curve, though single readings can be large; an effect the other way counts as inactive or inconclusive.

The record followed here is PubChem BioAssay (Tox21).

Assay [1] in a line: qHTS assay for small molecule agonists of the p53 signaling pathway (AID 651631; calls by dose curve; further: nearly all actives have a fitted effect of over 15% in size). The method in brief: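 Quantitative high-throughput format: 4,000 p53RE-bla HCT-116 cells/well, 5 h pre-incubation, 16 h compound exposure at 37 °C, 2 h room-temperature substrate step, fluorescence intensity measured.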
Background: In qHTS, concentration-response curves come from the screen itself.

Assay [2] in a line: qHTS assay for small molecules that induce genotoxicity in human embryonic kidney cells expressing luciferase-tagged ATAD5 (AID 651632). Further: nearly all actives have a fitted effect of over 15% in size. Further: potency means the concentration at half of the fitted maximal effect. A digest of the protocol:
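Reporter cells (HEK293T) express luciferase-tagged ATAD5, a protein that accumulates after DNA damage. Treat 16 hr at 37C/5% CO2, add Amplite, wait 30 min at RT, and read luminescence.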

The nature of assay [3]: qHTS assay for small molecule agonists of the p53 signaling pathway - cell viability (AID 651633; calls by dose curve; further: nearly all actives have a fitted effect of over 30% in size; further: potency means the concentration at half of the fitted maximal effect). The method in brief:
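Viability counter-read: CellTiter-Glo luminescence (30 min, room temperature) in the same p53RE-bla plates. These plates had been exposed to compounds for 16 h at 37 C.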

The nature of assay [4]: qHTS assay for small molecules that induce genotoxicity in human embryonic kidney cells expressing luciferase-tagged ATAD5 - cell viability (AID 651634; calls by dose curve; further: nearly all actives have a fitted effect of over 25% in size). A digest of the protocol: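 Seeding of 2,000 HEK293T ATAD5-luciferase cells per well preceded pin-tool compound transfer. Plates sat 15.5 hr at 37C under 5% CO2, then fluorescence was read after 30 min with CellTiter-Fluor.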

Assay [5] is described as follows: qHTS assay for small molecule disruptors of the mitochondrial membrane potential - cell viability (AID 720634; calls by dose curve;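 further: human HepG2 liver cancer cells; series mostly up to about 83 µM; nearly all actives have a fitted effect of over 20% in size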). The method in brief:
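Measuring cytotoxicity alongside mitochondrial potential, the screen quantified ATP by luminescence in HepG2 cells after 1 hr compound incubation and a 30 min room-temperature CellTiter-Glo step.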

The nature of assay [6]: qHTS assay for small molecule disruptors of the mitochondrial membrane potential (AID 720635). Further: potency means the concentration at half of the fitted maximal effect. A digest of the protocol:
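Mitochondrial membrane potential tracked with Mito-MPS dye, red aggregates (ex 540/em 590 nm) against green monomers (ex 490/em 535 nm). Compound treatment 1 hr at 37C, dye 30 min in HepG2.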

A short description of assay [7]: qHTS assay to test for compound auto fluorescence at 590 nm (red) in HepG2 cells (AID 720674). A digest of the protocol: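 We screened compounds on adherent HepG2 cells, incubating them for an hour at 37 C in 5% CO2 before reading emission at 590 nm under 540 nm excitation; values reflect equivalence to Rose Bengal sodium fluorescence.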
The nature of assay [8]: qHTS assay to test for compound auto fluorescence at 535 nm (green) in HepG2 cells (AID 720675).
A short description of assay [9]: qHTS assay to test for compound auto fluorescence at 460 nm (blue) in HEK293 cells (AID 720678). Further: potency means the concentration at half of the fitted maximal effect. The method in brief: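 HEK293 cells (2,000 per well, medium with 10% dialyzed FBS) attached for 4-5 hr at 37C, then received compound and stood overnight at 37C, 5% CO2. Blue fluorescence was read at Ex/Em 405/460 nm and expressed relative to triamterene.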
Assay [10] can be described thus: qHTS assay to test for compound auto fluorescence at 590 nm (red) in HEK293 cells (AID 720679). The method in brief:
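HEK293 cells (2,000/well, medium with 10% dialyzed FBS) attached for 4-5 hr at 37C, received 23 nL compound and were incubated overnight at 37C, 5% CO2. Red fluorescence was then read at 540/590nm Ex/Em, referenced to Rose Bengal sodium.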
Tags describe the fitted curve by direction and shape or compound fluorescence and quenching.

Regarding `c1ccc2[nH]cnc2c1`, the Potency entry in assay [1], in assay [2], in assay [3], in assay [4], in assay [5] and in assay [6] was “inactive” in each case. In addition, the Potency entry in assay [9] was “inactive”. Besides, the molecule was called inactive in assay [7] and in assay [8].
Consider `COC(=O)c1ccccc1O`, for which the Potency entry in assay [1], in assay [2], in [3], in assay [4], in assay [5] and in [6] was “inactive” throughout. Also, the Potency entry in assay [9] was “inactive”. In addition, the result in [7], in [8] and in assay [10] was inactive.
Take `C[C@@H]1O[C@@H](OC[C@H]2O[C@@H](Oc3c(-c4ccc(O)c(O)c4)oc4cc(O)cc(O)c4c3=O)[C@H](O)[C@@H](O)[C@@H]2O)[C@H](O)[C@H](O)[C@H]1O`: the Potency result in assay [1], in [2], in assay [3], in [4], in assay [5] and in assay [6] was “inactive” in each case. In assay [9], the Potency result is “inactive”. Besides, the outcome in assay [7] and in assay [8] was inactive.
Take `CCCCCCCCC`: the Potency result in [1], in assay [2], in [3], in assay [5], in [6] and in assay [9] was “inactive” throughout. The outcome in [7] and in assay [8] was inactive.
For `O=[N+]([O-])C(CO)(CO)CO`, the Potency result in assay [1], in [2], in [3], in assay [4] and in assay [9] was “inactive” throughout. Besides, the outcome in [7], in assay [8] and in assay [10] was inactive.
As to `C[C@@H](O)[C@H]1C(=O)N2C(C(=O)O)=C(S[C@@H]3CN[C@H](C(=O)N(C)C)C3)[C@H](C)[C@H]12`, the Potency entry in [1], in assay [2], in assay [3], in assay [5] and in [9] was “inactive” in each case. Besides, the call in assay [7] and in assay [8] was inactive.
Turning to `O=S(=O)(O)CCS`, the Potency entry in assay [1], in assay [2], in assay [3], in assay [5], in [6] and in assay [9] was “inactive” each time. In addition, the call in assay [7] and in [8] was inactive.
For `C=C(C)C(=O)OCCCCCCCCCCCC`, the Potency result in assay [1], in assay [2], in assay [3], in [5] and in assay [9] was “inactive” each time. Moreover, the outcome in [7] and in assay [8] was inactive.
Consider `Nc1nc2ncc(CNc3ccc(C(=O)N[C@@H](CCC(=O)O)C(=O)O)cc3)nc2c(=O)[nH]1`, for which the Potency entry in assay [1], in assay [2], in assay [3], in [4], in assay [5] and in assay [6] was “inactive” throughout. The result in assay [7] and in assay [8] was inactive. In addition, the Potency in [9] was 44.7 µM [fluorescent] (active).
With `O=C(O)c1cc(-c2ccccc2)nc2ccccc12`, the Potency entry in assay [1], in [2], in assay [3], in assay [4], in [5] and in assay [9] was “inactive” each time. Also, the molecule was classed as inactive in assay [7] and in [8].
For `CC1Cc2ccccc2N1NC(=O)c1ccc(Cl)c(S(N)(=O)=O)c1` (stereo not drawn), the Potency result in [1], in [2], in assay [3], in assay [4], in assay [5] and in [6] was “inactive” throughout. Moreover, the Potency entry in assay [9] was “inactive”. Further, the molecule was called inactive in [7] and in assay [8].
For the molecule `CCCCC(CC)C(=O)OCCOCCOCCOC(=O)C(CC)CCCC` (stereo not drawn), the Potency result in assay [1], in assay [2], in assay [3], in assay [4], in assay [5] and in assay [9] was “inactive” in each case. The Potency result in assay [6] is “inactive and 15.4 µM (active)”. Further, the call in assay [7], in assay [8] and in [10] was inactive.
Take `CC(C)(C)C1CCC(O)CC1` (stereo not drawn): the Potency result in assay [1], in assay [2], in assay [3], in [4], in [5] and in assay [6] was “inactive” throughout. The Potency entry in assay [9] is “inactive”. Also, the call in assay [7], in assay [8] and in [10] was inactive.
`O=c1c(-c2ccc(O)cc2)coc2cc(O)ccc12`: the Potency entry in [1], in assay [3], in assay [4] and in assay [9] was “inactive” each time. The Potency was 30.3 µM (active) in assay [2] and 19.1 µM (active) in assay [6]. The outcome in [7], in assay [8] and in assay [10] was inactive.
Regarding `Cc1ccc(N)c(S(=O)(=O)O)c1`, the Potency entry in assay [1], in assay [2], in assay [3], in [5], in assay [6] and in assay [9] was “inactive” each time. The result in assay [7] and in assay [8] was inactive.
Take `Clc1cc(Cl)c(Cl)cc1Cl`: the Potency entry in assay [1], in assay [2], in assay [3], in assay [5], in [6] and in [9] was “inactive” each time. The molecule was classed as inactive in [7], in assay [8] and in [10].
As for `O=C(Cl)c1c(Cl)c(Cl)c(C(=O)Cl)c(Cl)c1Cl`, the Potency result in [1], in assay [2], in assay [3], in assay [4], in assay [5] and in assay [6] was “inactive” each time. Further, the Potency entry in assay [9] was “inactive”. Further, the outcome in assay [7], in assay [8] and in assay [10] was inactive.
`Cc1ccc(C)c(C)c1`: the Potency result in assay [1], in assay [2], in assay [3], in assay [4], in [5] and in [6] was “inactive” each time. In [9], the Potency result is “inactive”. For the same molecule, the outcome in [7] and in assay [8] was inactive.
On to `O=C1O[C@H](CO)[C@@H](O)[C@H](O)[C@H]1O`, for which the Potency result in assay [1], in assay [2], in assay [3], in assay [4], in [5] and in assay [6] was “inactive” in each case. Further, in assay [9], the Potency result was “inactive”. Further, the call in assay [7], in assay [8] and in [10] was inactive.
In the case of `C=C(C)C(=O)OCCC[Si](OC)(OC)OC`, the Potency entry in assay [1], in assay [2], in assay [3], in assay [4], in assay [5] and in assay [9] was “inactive” throughout. In addition, the Potency in assay [6] was 76.1 µM (active) and inactive. The result in assay [7], in assay [8] and in [10] was inactive.
Consider `CC1(C)CC(N=C=O)CC(C)(CN=C=O)C1` (stereo not drawn), for which the Potency result in assay [1], in assay [2], in [3], in [4], in assay [5] and in assay [9] was “inactive” each time. The molecule was called inactive in [7], in [8] and in assay [10].
In the case of `OC[C@@H](O)[C@H](O)[C@H](O)[C@@H](O)CO`, the Potency entry in assay [1], in assay [2], in assay [3], in assay [5], in assay [6] and in [9] was “inactive” throughout. The result in assay [7], in assay [8] and in [10] was inactive.
`CCCCCCCCCCCCN`: the Potency result in [1], in assay [2], in [5] and in [9] was “inactive” in each case. Besides, in [3], the Potency result was “inactive and 27.3 µM (active)”. In addition, the result in [7], in [8] and in [10] was inactive.
Regarding `NS(=O)(=O)c1cc2c(cc1Cl)NC=NS2(=O)=O`, the Potency result in assay [1], in [2], in assay [3], in assay [4], in [5] and in assay [6] was “inactive” in each case. Besides, the Potency entry in assay [9] is “inactive”. For the same molecule, the call in assay [7], in assay [8] and in assay [10] was inactive.
